Results taken from PubChem BioAssay (NCI).
Compounds without any hit were thinned out: in the full panel of roughly 79,000, 15% have a hit. No stated cut-off is given here; in the data, active means growth inhibition above about 70%; inactive means the rest.

Experiments:
[1] = NCI Yeast Anticancer Drug Screen. Data for the rad50 strain (AID 155);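 further: 0% = growth of vehicle-only cultures of the same strain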; settings: S. cerevisiae rad50 strain growth inhibition; at 50.0 µM; active compounds read high
In short: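 Readout: growth inhibition relative to vehicle-treated cultures. Compound exposure was carried out in a genetically defined yeast strain deficient in DNA damage repair.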

[2] = NCI Yeast Anticancer Drug Screen. Data for the mec2-1 strain (AID 157); settings: S. cerevisiae mec2-1 strain, at 50.0 µM, active compounds read high
In short: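 Test agents were screened against the mec2-1 yeast strain, with defined DNA repair or cell cycle alteration. Growth was scored as inhibition against vehicle-only controls.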

[3] = NCI Yeast Anticancer Drug Screen. Data for the sgs1 mgt1 strain (AID 161);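 further: 0% = growth of cultures given vehicle only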; settings: S. cerevisiae sgs1 mgt1 strain, at 50.0 µM, active compounds read high
In short: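 Inhibition of yeast growth, normalised to vehicle-treated controls, is reported for a strain bearing genetic alterations in DNA damage repair.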

[4] = NCI Yeast Anticancer Drug Screen. Data for the cln2 rad14 strain (AID 165);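 further: 0% = growth equal to vehicle treated cultures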; settings: S. cerevisiae cln2 rad14 strain, at 50.0 µM, active compounds read high
In short: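 Growth of compound-exposed yeast (cln2 rad14 genotype) measured and expressed as inhibition relative to vehicle.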

[5] = NCI Yeast Anticancer Drug Screen. Data for the bub3 strain (AID 167); settings: S. cerevisiae bub3 mutant strain, at 50.0 µM, active compounds read high
In short: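 Readout: yeast growth inhibition, expressed relative to vehicle-only wells. The test organism is a mutant strain from a panel with lesions in DNA repair or checkpoint genes.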

[6] = NCI Yeast Anticancer Drug Screen. Data for the mlh1 rad18 strain (AID 175); settings: S. cerevisiae mlh1 rad18 strain growth inhibition; at 50.0 µM; active compounds read high
In short: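 In this whole-cell yeast screen, a strain with altered DNA damage repair is challenged with compound, and its growth is measured against matched vehicle-treated controls.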

Measured: growth inhibition

COc1ccc(C(O)Cc2cc(=O)cc(-c3ccccc3)[nH]2)cc1 (stereo unspecified)
inactive: [1] 2.2% | [2] -4.95% | [3] 2.2% | [4] -40.3% | [5] 9.85% | [6] -1.4%

Cc1c(O)ccc(N=O)c1O
inactive: [1] 20.4% | [2] 2.6% | [3] 18.9% | [4] 35.8% | [5] -1.6% | [6] 8.15%

Nc1nc([O-])c([I+]c2ccccc2)c(=O)[nH]1
inactive: [1] -17.5% | [2] -11.8% | [3] 3.7% | [4] -8.5% | [5] 0.15% | [6] -6.45%

COc1ccc(C)cc1NC(=S)NC(=O)c1cccc2ccccc12
inactive: [1] -38.6% | [2] 12.9% | [3] 9.85% | [4] -61.1% | [5] 40% | [6] -1.55%

OC(COc1ccc(Cl)cc1Cl)CN1CCCC1 (stereo unspecified)
inactive: [1] 10.1% | [2] 11.8% | [3] 17.7% | [4] 5.05% | [5] -23.4% | [6] 18.1%

COc1cccc2c(Cl)c3ccc(Cl)cc3nc12
inactive: [1] 11.4% | [2] 5.25% | [3] 0.8% | [4] -39.1% | [5] -18.9% | [6] 15.8%

CCOC(=O)C(c1ccccc1)C(C)c1ccccc1 (stereo unspecified)
inactive: [1] -7.5% | [2] -0.4% | [3] 1.85% | [4] 1.9% | [5] -11.3% | [6] -12.2%

O=NN(CCCl)C(=O)/N=N/C(=O)N(CCCl)N=O
inactive: [1] 6.25% | [2] -38.9% | [3] -20.4% | [4] 15.2% | [5] -3.85% | [6] 20%

CCOC(=O)c1cc2cc([N+](=O)[O-])ccc2[nH]1
inactive: [1] 10% | [2] 9.5% | [3] 0% | [4] 5.65% | [5] -7.2% | [6] 16.4%

CC(C(N)=O)N1C(=O)C2C3CCC(O3)C2C1=O (stereo unspecified)
inactive: [1] -7.65% | [2] -6.65% | [3] -16.1% | [4] -44.8% | [5] -1.8% | [6] 3.1%

COc1ccc(CCN(C)C(c2ccccc2)c2ccccc2)cc1OC
inactive: [1] -2.8% | [2] -6.65% | [3] 10.9% | [4] 3.75% | [5] 4.75% | [6] 3.3%

CCCCCCCCOC(=O)C(C)OC(C)=O (stereo unspecified)
inactive: [1] 17.2% | [2] 2.05% | [3] 2.3% | [4] 13.8% | [5] 12.3% | [6] 12.1%

Clc1ccc(CNc2ncnc3nc(Cl)[nH]c23)cc1
inactive: [1] -14.4% | [2] -14.9% | [3] -4.6% | [4] -41.2% | [5] -10.2% | [6] -23.9%

CCc1cccc(C(C)C)c1NC(=O)C(=O)C(C(=O)C(=O)OC)c1nc2ccccc2[nH]c1=O (stereo unspecified)
inactive: [1] 5.95% | [2] -29.1% | [3] 8.85% | [4] 20.2% | [5] -9.5% | [6] 2.9%

Nc1ccccc1C(=O)N/N=C/c1cccnc1
inactive: [1] 11.1% | [2] -21.3% | [3] 17.7% | [4] 9.45% | [5] 13.2% | [6] -16.6%

COC(=O)c1ccccc1NC(=O)Nc1ccc(SC)cc1
inactive: [1] -2% | [2] 24.4% | [3] 19.6% | [4] -8.65% | [5] 31.2% | [6] 14.3%

Oc1ccc(Br)cc1CNC1CCCCC1
inactive: [1] 58.5% | [2] 31.8% | [3] 61.1% | [4] -9.9% | [5] 27.1% | [6] 24.1%

COc1ccc(CC2c3cc(OC)c(OC)cc3CCN2C(=O)c2ccccc2)cc1OC (stereo unspecified)
inactive: [1] 10% | [2] -18.9% | [3] 9.5% | [4] 16.3% | [5] 10.7% | [6] 1.45%

Cc1cc(C)nc(NS(=O)(=O)c2ccc(Nc3c4ccc(Cl)cc4nc4c(C(=O)NCCN(C)C)cccc34)cc2)n1
inactive: [1] 0% | [2] 13.8% | [3] -5.05% | [4] 1.4% | [5] 30.8% | [6] 6.95%

CCN(CC)Cc1cc(N=Nc2ccc3c(c2)c2ccccc2n3CC)c2ccccc2c1O
inactive: [1] 20% | [2] 10.9% | [3] 11.2% | [4] 12.6% | [5] -5.5% | [6] 2.25%

O=C1Cc2c([nH]c3ccc(Cl)cc23)-c2ccccc2N1
inactive: [1] 5.55% | [2] 2.1% | [3] -50.9% | [4] 13.8% | [5] -7.9% | [6] 17.1%
